About 83,000 compounds went through this panel and 20% of them were active in at least one assay; those are over-represented in the sample as a whole.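 Assay: single dose, 48 h. Readout: percent growth (0 = no net growth; negative = cell death). Active: <10.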 Active and inactive are the calls of the source.
Columns and labels:
Assay in all cases: NCI-60 one-dose screen, 48 h (100 = growth as untreated, 0 = no growth, -100 = all killed)
SR leukemia = conditions: 10 µM unless noted
RPMI-8226 leukemia = conditions: 10 µM unless noted
OVCAR-8 ovarian = conditions: 10 µM unless noted
OVCAR-5 ovarian = conditions: 10 µM unless noted
OVCAR-4 ovarian = conditions: 10 µM
SK-OV-3 ovarian = conditions: 10 µM unless noted
IGROV1 ovarian = conditions: 10 µM unless noted
OVCAR-3 ovarian = conditions: 10 µM unless noted
HS 578T breast = conditions: 10 µM unless noted
NCI/ADR-RES ovarian = conditions: 10 µM unless noted
T-47D breast = conditions: 10 µM unless noted
MDA-MB-435 melanoma = conditions: 10 µM unless noted
SW-620 colon = conditions: 10 µM unless noted
MCF7 breast = conditions: 10 µM unless noted
HCT-116 colon = conditions: 10 µM unless noted
HCC-2998 colon = conditions: 10 µM unless noted
KM12 colon = conditions: 10 µM unless noted
BT-549 breast = conditions: 10 µM unless noted

Measured: growth

Cn1ncc2c(Nc3ccc(O)cc3)nc(Cl)nc21
inactive: SR leukemia 75.3% | RPMI-8226 leukemia 79.4% | OVCAR-8 ovarian 104% | OVCAR-5 ovarian 105% | OVCAR-4 ovarian 105% | SK-OV-3 ovarian 105% | IGROV1 ovarian 92.9% | OVCAR-3 ovarian 117% | HS 578T breast 102% | NCI/ADR-RES ovarian 97.3% | T-47D breast 106% | MDA-MB-435 melanoma 102% | SW-620 colon 118% | MCF7 breast 94% | HCT-116 colon 108% | HCC-2998 colon 105% | KM12 colon 106%

COCCCNc1nc(NC(=O)c2cc(Br)cc(C(F)(F)F)c2)cc(-c2cccnc2)n1
inactive: SR leukemia 83.4% | RPMI-8226 leukemia 65.6% | OVCAR-8 ovarian 87.5% | OVCAR-5 ovarian 100% | OVCAR-4 ovarian 92.3% | SK-OV-3 ovarian 92.2% | IGROV1 ovarian 91.3% | OVCAR-3 ovarian 109% | HS 578T breast 83% | NCI/ADR-RES ovarian 99.5% | T-47D breast 65% | MDA-MB-435 melanoma 88.4% | SW-620 colon 86.9% | MCF7 breast 83.8% | HCT-116 colon 85.6% | HCC-2998 colon 114% | KM12 colon 105%

O=C1C(Cl)=C(Nc2ccc3cn[nH]c3c2)C(=O)c2ccccc21
active: SR leukemia -52% | RPMI-8226 leukemia -54.7% | OVCAR-8 ovarian -58.2% | OVCAR-5 ovarian -37.9% | OVCAR-4 ovarian -98.9% | IGROV1 ovarian -83.5% | OVCAR-3 ovarian -100% | HS 578T breast -50.4% | NCI/ADR-RES ovarian -67.5% | T-47D breast -52.3% | MDA-MB-435 melanoma -95% | SW-620 colon -86% | MCF7 breast -68.3% | HCT-116 colon -98.6% | HCC-2998 colon -83%
inactive: SK-OV-3 ovarian 87.2% | KM12 colon 28%

Cc1ccc2c(c1)C(C)Cc1c(Cl)ncnc1N2C (stereo not drawn)
inactive: SR leukemia 22.6% | RPMI-8226 leukemia 28.2% | OVCAR-8 ovarian 11.9% | OVCAR-5 ovarian 40.4% | OVCAR-4 ovarian 19.5% | SK-OV-3 ovarian 15.7% | IGROV1 ovarian 61% | HS 578T breast 32.7% | NCI/ADR-RES ovarian 10.7% | T-47D breast 51.8% | SW-620 colon 16.6% | MCF7 breast 13.5% | HCT-116 colon 12.9% | HCC-2998 colon 20.5%
active: OVCAR-3 ovarian 6.8% | MDA-MB-435 melanoma 6.38% | KM12 colon 9.89%

CC1(C)OC2[C@@H](CNC(=O)NC(=O)NC(=O)CI)O[C@@H](n3cnc4c(NC(=O)Nc5ccccc5)ncnc43)[C@H]2O1 (stereo partly drawn)
active: SR leukemia -50.8% | OVCAR-3 ovarian -32.6% | SW-620 colon -41.9%
inactive: RPMI-8226 leukemia 64.2% | OVCAR-8 ovarian 75.9% | OVCAR-5 ovarian 93% | OVCAR-4 ovarian 73.5% | SK-OV-3 ovarian 105% | IGROV1 ovarian 15.5% | HS 578T breast 98.7% | NCI/ADR-RES ovarian 84.6% | T-47D breast 49% | MDA-MB-435 melanoma 83.8% | MCF7 breast 33% | HCT-116 colon 51.2% | HCC-2998 colon 94% | KM12 colon 84.2%

CCN(CCO)CCC(=O)c1ccc([N+](=O)[O-])cc1
inactive: SR leukemia 107% | RPMI-8226 leukemia 104% | OVCAR-8 ovarian 101% | OVCAR-5 ovarian 116% | OVCAR-4 ovarian 103% | SK-OV-3 ovarian 107% | IGROV1 ovarian 108% | OVCAR-3 ovarian 104% | HS 578T breast 101% | NCI/ADR-RES ovarian 102% | T-47D breast 90.6% | MDA-MB-435 melanoma 111% | SW-620 colon 113% | MCF7 breast 98.6% | HCT-116 colon 112% | HCC-2998 colon 97.4% | KM12 colon 102%

O=C(O)c1cccc(CN2CCN(c3cc4c(cc3F)c(=O)c(C(=O)O)cn4C3CC3)CC2)c1O
inactive: SR leukemia 87.5% | RPMI-8226 leukemia 103% | OVCAR-8 ovarian 96.7% | OVCAR-5 ovarian 102% | OVCAR-4 ovarian 114% | SK-OV-3 ovarian 101% | IGROV1 ovarian 101% | OVCAR-3 ovarian 106% | HS 578T breast 103% | NCI/ADR-RES ovarian 101% | T-47D breast 96.6% | MDA-MB-435 melanoma 99% | SW-620 colon 102% | MCF7 breast 97.6% | HCT-116 colon 104% | HCC-2998 colon 105% | KM12 colon 104%

Cn1cc(-c2noc(-c3cn(C)c4ncc(F)cc34)n2)c2ccccc21
inactive: SR leukemia 69.1% | RPMI-8226 leukemia 78.2% | OVCAR-8 ovarian 40% | OVCAR-5 ovarian 75.1% | IGROV1 ovarian 45% | OVCAR-3 ovarian 32.5% | HS 578T breast 30.9% | NCI/ADR-RES ovarian 58.2% | T-47D breast 42.3% | MDA-MB-435 melanoma 72.8% | SW-620 colon 56.1% | MCF7 breast 34.1% | HCT-116 colon 27% | HCC-2998 colon 86.6% | KM12 colon 62.7%
active: OVCAR-4 ovarian -29.4% | SK-OV-3 ovarian 7.74%

C=CC1=C(C)C2=NC1=CC1=NC(=CC3=C(C)C4=C(O)C(C(=O)O)C(=C5NC(=C2)C(C)C5CCC(=O)O)C4=N3)C(CC)=C1C (stereo not drawn)
inactive: SR leukemia 95.5% | RPMI-8226 leukemia 102% | OVCAR-8 ovarian 107% | OVCAR-5 ovarian 114% | OVCAR-4 ovarian 103% | SK-OV-3 ovarian 119% | IGROV1 ovarian 106% | OVCAR-3 ovarian 107% | HS 578T breast 105% | NCI/ADR-RES ovarian 114% | T-47D breast 123% | MDA-MB-435 melanoma 120% | SW-620 colon 104% | MCF7 breast 113% | HCT-116 colon 101% | HCC-2998 colon 109% | KM12 colon 105%

COc1ccc(C(=O)CCC(=O)O)cc1
inactive: SR leukemia 99.7% | RPMI-8226 leukemia 87.3% | OVCAR-8 ovarian 71.4% | OVCAR-5 ovarian 88.3% | OVCAR-4 ovarian 64.8% | SK-OV-3 ovarian 115% | IGROV1 ovarian 96.8% | OVCAR-3 ovarian 79% | HS 578T breast 105% | NCI/ADR-RES ovarian 83.6% | T-47D breast 33.9% | MDA-MB-435 melanoma 107% | SW-620 colon 84.5% | MCF7 breast 21.2% | HCC-2998 colon 102% | KM12 colon 103%
active: HCT-116 colon 7.77%

N#CCCc1c[nH]c2ccccc12
inactive: SR leukemia 91.5% | RPMI-8226 leukemia 92.7% | OVCAR-8 ovarian 91.9% | OVCAR-5 ovarian 102% | OVCAR-4 ovarian 93% | SK-OV-3 ovarian 88.9% | IGROV1 ovarian 103% | OVCAR-3 ovarian 98.7% | HS 578T breast 94.3% | NCI/ADR-RES ovarian 99.3% | BT-549 breast 97.6% | MDA-MB-435 melanoma 101% | SW-620 colon 92% | MCF7 breast 94.8% | HCT-116 colon 92.8% | HCC-2998 colon 113%

Nc1nc(Nc2ccccc2)c2ncn(Cc3ccc4c(c3)OCO4)c2n1
inactive: SR leukemia 13.6% | RPMI-8226 leukemia 30.6% | OVCAR-8 ovarian 55.1% | OVCAR-5 ovarian 71.5% | OVCAR-4 ovarian 66.9% | SK-OV-3 ovarian 51.2% | IGROV1 ovarian 64.2% | OVCAR-3 ovarian 24.1% | HS 578T breast 42.8% | T-47D breast 33.8% | SW-620 colon 23.1% | MCF7 breast 21.3% | HCT-116 colon 35.2% | HCC-2998 colon 71% | KM12 colon 26.2%
active: NCI/ADR-RES ovarian 9.58% | MDA-MB-435 melanoma -23.4%

O=C1NC(=O)C(Cc2ccccc2)(Cc2ccccc2)N1
inactive: SR leukemia 104% | RPMI-8226 leukemia 91% | OVCAR-8 ovarian 104% | OVCAR-5 ovarian 110% | OVCAR-4 ovarian 91.2% | SK-OV-3 ovarian 98.1% | IGROV1 ovarian 115% | OVCAR-3 ovarian 98.9% | HS 578T breast 111% | NCI/ADR-RES ovarian 101% | BT-549 breast 90.4% | MDA-MB-435 melanoma 96.4% | SW-620 colon 101% | MCF7 breast 96.2% | HCT-116 colon 90.9% | HCC-2998 colon 104%

CC1Cc2c(Cl)ncnc2N(C)c2ccc(Cl)cc21 (stereo not drawn)
inactive: OVCAR-5 ovarian 39.8% | SK-OV-3 ovarian 12% | IGROV1 ovarian 30.5% | HS 578T breast 23.4% | NCI/ADR-RES ovarian 13.1% | HCC-2998 colon 36.9% | KM12 colon 10.1%
active: SR leukemia 6.35% | RPMI-8226 leukemia -3.81% | OVCAR-8 ovarian 8.59% | OVCAR-4 ovarian 7.91% | OVCAR-3 ovarian 9.74% | T-47D breast 2.19% | MDA-MB-435 melanoma 3.3% | SW-620 colon 6.73% | MCF7 breast 7.64% | HCT-116 colon 7.96%

COc1cc(-c2nc(SCCC(C)C)nc(Nc3ccc(S(N)(=O)=O)cc3)c2C#N)cc(OC)c1OC
active: SR leukemia -18.5% | RPMI-8226 leukemia -0.242% | HCT-116 colon 3.77%
inactive: OVCAR-8 ovarian 29.9% | OVCAR-5 ovarian 53.9% | OVCAR-4 ovarian 19.8% | SK-OV-3 ovarian 76.5% | IGROV1 ovarian 40.5% | OVCAR-3 ovarian 32.5% | HS 578T breast 40.5% | NCI/ADR-RES ovarian 37.6% | BT-549 breast 27.6% | MDA-MB-435 melanoma 22.2% | SW-620 colon 36.3% | MCF7 breast 16.9% | HCC-2998 colon 35.2% | KM12 colon 19.9%

CC1Cc2c(Cl)ncnc2N(C)c2ccccc21 (stereo not drawn)
active: SR leukemia 6.5%
inactive: RPMI-8226 leukemia 12.2% | OVCAR-8 ovarian 10.7% | OVCAR-5 ovarian 41.8% | OVCAR-4 ovarian 21.5% | SK-OV-3 ovarian 15.8% | IGROV1 ovarian 50.5% | OVCAR-3 ovarian 10.6% | HS 578T breast 24.6% | NCI/ADR-RES ovarian 16.6% | T-47D breast 42.5% | MDA-MB-435 melanoma 14.9% | SW-620 colon 14% | MCF7 breast 14.1% | HCT-116 colon 12.9% | HCC-2998 colon 34.5% | KM12 colon 11.3%

Cc1cc(C)c(-c2cc(O)c(-c3c(C)cc(C)cc3C)cc2O)c(C)c1
inactive: SR leukemia 19.9% | RPMI-8226 leukemia 42.3% | OVCAR-8 ovarian 49.4% | OVCAR-5 ovarian 50.7% | OVCAR-4 ovarian 58.9% | IGROV1 ovarian 70.3% | HS 578T breast 11.9% | NCI/ADR-RES ovarian 57.9% | T-47D breast 43% | MCF7 breast 21.7% | HCT-116 colon 22.6% | HCC-2998 colon 45.8% | KM12 colon 23.9%
active: SK-OV-3 ovarian 4.25% | OVCAR-3 ovarian -25.7% | MDA-MB-435 melanoma 2.34%

CCc1ccc(-c2ccc(COc3ccc(CC4SC(=O)NC4=O)cc3)cc2)cc1 (stereo not drawn)
inactive: SR leukemia 45.9% | RPMI-8226 leukemia 57.5% | OVCAR-8 ovarian 77.2% | OVCAR-5 ovarian 91.2% | OVCAR-4 ovarian 58.6% | SK-OV-3 ovarian 84.9% | IGROV1 ovarian 63.8% | OVCAR-3 ovarian 73.6% | HS 578T breast 80.9% | NCI/ADR-RES ovarian 65.1% | T-47D breast 41% | MDA-MB-435 melanoma 57.9% | SW-620 colon 80.7% | MCF7 breast 59.1% | HCT-116 colon 51% | HCC-2998 colon 89.6% | KM12 colon 64%

— PubChem BioAssay (NCI)
